What all share (type): functional
Assay [1] relates to Plasmodium falciparum. Nature of the assay: GSK_TCMDC: Inhibition of Plasmodium falciparum 3D7 in whole red blood cells, using parasite LDH activity as an index of growth. Test compounds present at 2uM.
In assay [2] the test system is Plasmodium falciparum. Nature of the assay: GSK_TCMDC: Inhibition of Plasmodium falciparum Dd2 in whole red blood cells, using parasite LDH activity as an index of growth. Test compounds present at 2uM.
In the next assay the test system is HepG2. Nature of the assay: GSK_TCMDC: Percent inhibition of human HepG2 cell line. Test compounds present at 10uM.

Molecules are shown by their SMILES. Several values for one entry are separate records, joined by “and”; a condition that tells them apart may be missing. Equal entries are not always repeated.

Consider `O=C(C=C1c2ccccc2-c2ccccc21)NC1CCC(CN2CCC(c3c[nH]c4ccccc34)CC2)CC1` (stereo not given), for which the Inhibition with Plasmodium falciparum [1] was 99% and 100%; in the assay on Plasmodium falciparum [2] it was 64% and 67%; with HepG2, 21% and 54%.

As for `CS(=O)(=O)Nc1ccc2[nH]cc(C3CCN(CC4CCC(NC(=O)/C=C/c5ccccc5Cl)CC4)CC3)c2c1` (stereo not given), the Inhibition in the assay with Plasmodium falciparum [1] is on record as 96%; in the assay on Plasmodium falciparum [2], 7%; in the assay on HepG2, 12%.

As to `COc1ccc(OC)c(CNCC(O)c2cc(C(F)(F)F)cc(C(F)(F)F)c2)c1` (stereo not given), the Inhibition in the assay with Plasmodium falciparum [1] stood at 92%; in the assay with Plasmodium falciparum [2], 100%; with HepG2, 7%.

For the molecule `CN(C)c1cccc(CCNCCc2c[nH]c3ccc(Cl)cc23)c1.O=C(O)C(=O)O`, the Inhibition amounted to 94% in the assay with Plasmodium falciparum [1], 75% in the assay with Plasmodium falciparum [2] and 19% with HepG2.

For the molecule `O=C(C=Cc1ccccc1O)N1CCC(CN2CCC(c3c[nH]c4ccccc34)CC2)CC1`, the Inhibition stood at 98% with Plasmodium falciparum [1], 43% with Plasmodium falciparum [2] and 27% in the assay on HepG2.

With `Cc1nc(-c2ccc(-c3ccc(C(=O)Nc4ccc5c(c4)C4(CCNCC4)CO5)cc3)c(C)c2)no1.Cl`, the Inhibition is 90% in the assay with Plasmodium falciparum [1], 15% in the assay on Plasmodium falciparum [2] and 37% in the assay with HepG2.

Regarding `O=C(/C=C/c1ccccc1Cl)NC1CCC(CN2CCC(c3c[nH]c4ccccc34)CC2)CC1` (stereo not given), the Inhibition is 100% and 99% with Plasmodium falciparum [1]; 51% and 35% with Plasmodium falciparum [2]; 33% and 41% in the assay on HepG2.

In the case of `COc1cc(CN2CCN(c3ccnc(N(C)C4CCN(C)CC4)n3)CC2)cc(Cl)c1O`, the Inhibition with Plasmodium falciparum [1] amounted to 94%; with Plasmodium falciparum [2], 63%; in the assay with HepG2, 11%.

For `C#CCN1CCC2=C(C1)c1c(O)cc(C(C)CCCc3ccc(F)cc3)cc1OC2(C)C` (stereo not given), the figures for the Inhibition in the assay with Plasmodium falciparum [1], with Plasmodium falciparum [2] and in the assay with HepG2 were 98%, 90% and 1%, respectively.

Consider `COc1c(F)cc(CC(C)NCC(O)c2cccc(Cl)c2)cc1F.Cl` (stereo not given), for which the Inhibition in the assay with Plasmodium falciparum [1] came to 93%; in the assay with Plasmodium falciparum [2], 86%; in the assay on HepG2, 0%.

As usually defined, the Inhibition is the percentage by which the read-out fell short of the control.

These data come from ChEMBL document CHEMBL1157539, “Thousands of chemical starting points for antimalarial lead identification” (Nature, 2010).
